Screening results: PubChem BioAssay, several laboratories
Rows were chosen to be rich in hits. Some 3.7% of all compounds tested hit in one or more screens of this group.
TMEM16A act = TMEM16A chloride channel activators or potentiators, primary screen, cell-based, HTS; Anoctamin-1 (Mus musculus), Q8BHY3; HEK293 TMEM16A/YFP-H148Q/I152L, iodide quench fluorescence; stronger effect = lower value; B-score at 10 µM; 340,000 tested, 0.3% active;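 active = fluorescence-ratio B-score plate-corrected deviation score at least 3 library SD below zero, with starting fluorescence score within 5 deviations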;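 also: channel opened by trigger with iodide after compound preincubation; score built on the fluorescence ratio of max minus min over baseline; more negative score means more quench and so TMEM16A activation or potentiation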
GPR7 antagonist = GPR7 receptor antagonists, primary screen, cell-based, fluorescence, single concentration; 290,000 tested, 1.1% active; GPR7-expressing cells, fluorescence antagonist assay; inhibition, % at 4.4 µM; AID 1861, 2009; Neuropeptides B/W receptor type 1 (Homo sapiens), P48145; in the data active = inhibition above about 16%, passing the limit was not always enough;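 also: cells stimulated with the agonist NPW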
CHT allo act = CHT positive allosteric modulators, primary screen, cell-based, membrane potential dye, choline EC20; High affinity choline transporter 1 (Homo sapiens), Q9GZV3; CHT-expressing cells; stronger effect = higher value; LV-AA mutant CHT in HEK293 cells; B-score at 10 µM; 310,000 tested, 0.49% active;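 active = initial fluorescence not abnormally high and integrated response B-score, plate-corrected, over 3 SD above library mean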
Target sequence (Q9GZV3 whole entry, looked up): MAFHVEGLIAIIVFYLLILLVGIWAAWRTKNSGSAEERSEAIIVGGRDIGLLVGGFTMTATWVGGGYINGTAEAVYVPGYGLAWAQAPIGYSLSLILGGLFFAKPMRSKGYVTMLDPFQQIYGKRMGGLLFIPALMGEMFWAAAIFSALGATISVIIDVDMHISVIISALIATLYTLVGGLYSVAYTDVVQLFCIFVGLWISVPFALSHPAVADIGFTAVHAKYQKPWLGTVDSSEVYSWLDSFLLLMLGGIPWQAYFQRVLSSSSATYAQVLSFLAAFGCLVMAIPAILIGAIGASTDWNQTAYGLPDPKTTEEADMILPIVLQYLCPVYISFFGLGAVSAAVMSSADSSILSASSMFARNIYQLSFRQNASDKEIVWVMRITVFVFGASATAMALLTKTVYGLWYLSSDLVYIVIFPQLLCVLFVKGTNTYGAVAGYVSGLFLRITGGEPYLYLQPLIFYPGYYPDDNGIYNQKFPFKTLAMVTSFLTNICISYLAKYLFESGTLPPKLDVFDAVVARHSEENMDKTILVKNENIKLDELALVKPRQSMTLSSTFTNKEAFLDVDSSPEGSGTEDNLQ
Kir21 block = inhibitors of mouse Kir2.1 inward-rectifier potassium channel | Inward rectifier potassium channel 2 (Mus musculus), P35561 | HEK293-Kir2.1, FluxOR thallium flux fluorescence; stronger effect = lower value | B-score at 10 µM | 310,000 tested, 0.85% active | AID 1672, 2009;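 active = fluorescence ratio B-score at or below minus 3 SD of library scores, with starting-brightness B-score within 2 SD, cut at about -4.2 in these data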;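 also: channel flux triggered by added potassium and thallium sulfate stimulus; B-score of peak minus minimum fluorescence over baseline after thallium stimulus; more negative B-score means stronger Kir2.1 block with less thallium influx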
TMEM16A inh = TMEM16A chloride channel inhibitors, primary screen, cell-based, HTS. Anoctamin-1 (Mus musculus), Q8BHY3. HEK293 TMEM16A/YFP iodide influx fluorescence, ionomycin. normalized B-score (activity score, 25-100; higher = stronger inhibition) at 10 µM. 310,000 tested, 1.2% active;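 active = ratio plate-corrected score three or more library SD toward inhibition, starting fluorescence score within five deviations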;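 also: score derived from kinetic fluorescence span divided by baseline fluorescence per well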
CHT block = inhibitors of human choline transporter CHT. CHT-expressing cells, membrane potential dye, choline response; stronger effect = lower value. B-score at 10 µM. 310,000 tested, 0.86% active;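 active = B-score over 3 SD under the library average, and starting fluorescence ratio not unusually high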;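 also: choline stimulus applied at its EC90 after an EC20 pre-addition; B-score computed on integrated fluorescence ratio after choline addition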
TMEM16A reconf = TMEM16A chloride channel inhibitors, confirmation, cell-based, re-confirmation; shares compounds with TMEM16A inh; HEK293 TMEM16A/YFP-H148Q, iodide quench fluorescence; ionomycin added to raise cell calcium; inhibition, % at 10 µM; 2,300 tested, 39% active; AID 652189, 2013;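 active = mean duplicate percent inhibition, scaled so buffer wells are 0 and the reference blocker 100, over three buffer SD above buffer mean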
HEK293 Ca mobil = calcium mobilization in TMEM16A/YFP HEK293 cells, confirmation, counter-screen for TMEM16A inhibitor project. shares compounds with TMEM16A inh. Fluo4 calcium mobilization. calcium response (% of ionomycin), % at 10 µM. 2,300 tested, 2% active. AID 652231, 2013;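 active = duplicate-averaged calcium signal over 20% of the ionomycin maximum, relative to buffer baseline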;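 also: each well's signal is peak minus trough fluorescence divided by its pre-addition baseline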
YFP-HEK293 quench = iodide YFP quench changes in parental YFP-HEK293, counter-screen for TMEM16A inhibitor project, cell-based; shares compounds with TMEM16A inh; ionomycin; YFP ratio F(max-min)/F0 at 10 µM; 2,300 tested, under 10 active;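 active = yellow fluorescent protein signal ratio exceeding the buffer control mean by over 5 SD of those controls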;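 also: ratio is mean of duplicate wells from kinetic YFP trace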
ClC-1 inh = ClC-1 chloride channel inhibition, selectivity assay for TMEM16A inhibitor project, cell-based, voltage-dependent ClC-1. shares compounds with TMEM16A inh. CHO ClC-1-YFP, iodide influx fluorescence quench; iodide control reads 0, buffer control 100. ratio percent, % at 10 µM. 2,300 tested, under 10 active;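 active = duplicate-mean ratio percent above the mean of iodide-only control wells, which defines zero, plus 5 of their SD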;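 also: higher percent means stronger block of ClC-1 iodide influx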
Numbers stand for hits.

`CC(C)Cn1c(N)c(C(=O)COC(=O)CC23CC4CC(CC(C4)C2)C3)c(=O)n(C)c1=O` gave TMEM16A act inactive, GPR7 antagonist 20.9, CHT allo act inactive, Kir21 block inactive, TMEM16A inh 25, CHT block inactive, TMEM16A reconf 34.5%, HEK293 Ca mobil inactive, YFP-HEK293 quench inactive and ClC-1 inh inactive.
Screening COc1cc(O)cc2c1[C@@H]1Oc3c(ccc(O)c3CC=C(C)C)[C@@H]1CO2 returned TMEM16A act inactive, CHT allo act inactive, Kir21 block -5.15, TMEM16A inh 25, CHT block inactive, TMEM16A reconf 29.5%, HEK293 Ca mobil inactive, YFP-HEK293 quench inactive and ClC-1 inh inactive.
O=C(Cn1nc(-c2ccccc2)nc1-c1ccccc1)OC1CCCCC1 was read as TMEM16A act inactive, GPR7 antagonist inactive, CHT allo act inactive, Kir21 block inactive, TMEM16A inh 100, CHT block inactive, TMEM16A reconf inactive, HEK293 Ca mobil inactive, YFP-HEK293 quench inactive and ClC-1 inh inactive.
`O=C(NC1CCCC1)C(c1ccccc1)N(Cc1ccc2c(c1)OCO2)C(=O)Cc1cccs1` (stereo unspecified) gave TMEM16A act inactive, GPR7 antagonist inactive, CHT allo act inactive, Kir21 block inactive, TMEM16A inh inactive and CHT block inactive.
For O=C(Nc1ccc(Cl)cc1)c1cccs1 the results were TMEM16A act inactive, GPR7 antagonist inactive, CHT allo act inactive, Kir21 block inactive, TMEM16A inh 25, CHT block inactive, TMEM16A reconf inactive, HEK293 Ca mobil inactive, YFP-HEK293 quench inactive and ClC-1 inh inactive.
For CC(C)Cn1c(N)c(C(=O)COC(=O)CCc2nc3ccccc3s2)c(=O)n(C)c1=O the results were TMEM16A act inactive, GPR7 antagonist inactive, CHT allo act inactive, Kir21 block inactive, TMEM16A inh 100, CHT block inactive, TMEM16A reconf 21.0%, HEK293 Ca mobil inactive, YFP-HEK293 quench inactive and ClC-1 inh inactive.
For Cc1ccc(S(=O)(=O)N2CCC[C@H]2C(=O)NCc2ccccc2Cl)cc1 the results were TMEM16A act inactive.
Screening CSc1sc(C(=O)N(C)C)c2c1S(=O)(=O)N(C)c1ccccc1-2 returned TMEM16A act inactive, GPR7 antagonist inactive, CHT allo act inactive, Kir21 block inactive, TMEM16A inh inactive and CHT block inactive.
Cc1ccc(NC(=O)/C(C#N)=C/c2ccc(C)s2)c(C)c1 was read as TMEM16A act inactive, GPR7 antagonist inactive, CHT allo act inactive, Kir21 block inactive, TMEM16A inh inactive, CHT block inactive, TMEM16A reconf inactive, HEK293 Ca mobil inactive, YFP-HEK293 quench inactive and ClC-1 inh inactive.
Screening Nc1nc(-c2ccccc2)c(-c2ccccc2)n1N returned TMEM16A act inactive, GPR7 antagonist inactive, CHT allo act inactive, Kir21 block inactive, TMEM16A inh inactive, CHT block inactive, TMEM16A reconf inactive, HEK293 Ca mobil inactive, YFP-HEK293 quench inactive and ClC-1 inh inactive.
